A number with no mark means an inactive call. Results filed as inconclusive are left out. Calls of active or inactive are those of the source. Calls come from the whole dose curve; as a rule, active = well fitted curve in the direction sought with a large enough effect in the repeat runs; inconclusive = weak or mixed curves; inactive = no such curve, though single readings can be large; an effect the other way counts as inactive or inconclusive.

The nature of experiment [1]: Human pregnane X receptor (PXR) small molecule agonists, qHTS cell viability counter screen (AID 1346977). Note: nearly all actives have a fitted effect of over 50% in size. Note: potency is the fitted concentration of half-maximal effect. The method, boiled down:
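Readout is CellTiter-Fluor fluorescence from PXR-Luc HepG2 cells. Plated cells rested 5hr, then were treated with compounds for 24hr at 37C and 5% CO2, with reagent present during the last hour.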
Background: In qHTS, concentration-response curves come from the screen itself.

A short description of experiment [2]: Caspase-3/7 induction in HepG2 cells by small molecules, qHTS assay (AID 1346978). Note: nearly all actives have a fitted effect of over 15% in size. Put shortly: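 Caspase-3/7 induction was measured by Caspase-Glo 3/7 luminescence (30 min, room temperature) after a 17 hr compound exposure of wild-type HepG2 cells seeded at 2,000 per well and pre-incubated 5 hr.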
The nature of experiment [3]: Caspase-3/7 induction in CHO-K1 cells by small molecules, qHTS cell viability counter screen (AID 1346979). Note: nearly all actives have a fitted effect of over 35% in size. Note: potency is the fitted concentration of half-maximal effect. The method, boiled down:
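To flag cytotoxic compounds, treated CHO-K1 wild-type cells were given CellTiter-Fluor at 16hr and read fluorescently after 1hr at 37C; the caspase-3/7 luminescence was measured in these same wells.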

Experiment [4] in a line: Caspase-3/7 induction in CHO-K1 cells by small molecules, qHTS assay (AID 1346980). Note: nearly all actives have a fitted effect of over 15% in size. The method, boiled down: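 Luminescent Caspase-Glo 3/7 read (30min, room temperature) quantified apoptosis induction. Cells were wild-type CHO-K1, treated with compound for 17hr at 37 C and 5% CO2.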
Experiment [5] can be described thus: Caspase-3/7 induction in HepG2 cells by small molecules, qHTS cell viability counter screen (AID 1346981). Note: series mostly up to about 92 µM; nearly all actives have a fitted effect of over 30% in size. The method, boiled down:
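CellTiter-Fluor fluorescence measured viability in the same wells used for Caspase-Glo 3/7. HepG2 (wild type) at 2,000 cells/well were pre-incubated 5 hr, dosed, and given reagent at 16 hr, with 1 hr further at 37C.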

Experiment [6] deals with Cytochrome P450 2C19 (Homo sapiens) (UniProt P33261). The experiment is described as follows: Cytochrome P450 Family 2 Subfamily C Member 19 (CYP2C19) small molecule antagonists: luciferase reporter qHTS assay (AID 1671197). For activity change, negative = inhibition: series mostly up to about 120 µM. Note: nearly all actives have a fitted effect of over 65% in size. Note: potency is the fitted concentration of half-maximal effect. The method, boiled down: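 CYP2C19 P450-Glo, 1536-well qHTS. Cpd + enzyme/proluciferin substrate 10 min RT; + NADPH regen, 37C 1 h; stop with luciferin detection reagent, 20 min RT, luminescence (RLU). Pos ctrl ketoconazole.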
Sequence of Cytochrome P450 2C19 (Homo sapiens) (P33261 whole entry, looked up): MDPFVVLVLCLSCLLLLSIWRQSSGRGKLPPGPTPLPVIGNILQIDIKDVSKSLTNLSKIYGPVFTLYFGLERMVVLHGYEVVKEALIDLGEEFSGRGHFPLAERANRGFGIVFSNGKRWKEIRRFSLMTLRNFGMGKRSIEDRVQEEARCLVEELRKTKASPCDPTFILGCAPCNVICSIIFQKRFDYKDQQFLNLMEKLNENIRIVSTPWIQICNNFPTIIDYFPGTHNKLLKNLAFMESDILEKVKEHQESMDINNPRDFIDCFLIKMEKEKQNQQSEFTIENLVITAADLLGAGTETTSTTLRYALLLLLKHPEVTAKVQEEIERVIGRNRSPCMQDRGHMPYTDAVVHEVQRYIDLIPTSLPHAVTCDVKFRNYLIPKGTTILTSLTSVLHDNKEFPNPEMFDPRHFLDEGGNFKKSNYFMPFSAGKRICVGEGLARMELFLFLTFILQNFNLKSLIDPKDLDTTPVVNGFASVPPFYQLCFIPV
(A reporter such as luciferase makes a cellular process visible.)

Experiment [7] addresses Cytochrome P450 2C9 (Homo sapiens) (UniProt P11712). The experiment is described as follows: Cytochrome P450 Family 2 Subfamily C Member 9 (CYP2C9) small molecule antagonists: luciferase reporter qHTS assay (AID 1671198). For activity change, negative = inhibition: series mostly up to about 120 µM. Note: nearly all actives have a fitted effect of over 50% in size. Note: potency is the fitted concentration of half-maximal effect. Put shortly:
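Enzyme-substrate mix preincubated with compound 10 min at room temperature; reaction started with NADPH regeneration solution, 1 h 37C. Luminescent luciferin product read after 20 min detection reagent.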

The target in experiment [8] is Cytochrome P450 1A2 (Homo sapiens) (UniProt P05177). Nature of the experiment: Cytochrome P450 Family 1 Subfamily A Member 2 (CYP1A2) small molecule antagonists: luciferase reporter qHTS assay (AID 1671199). For activity change, negative = inhibition: series mostly up to about 120 µM. Note: nearly all actives have a fitted effect of over 50% in size. Note: potency is the fitted concentration of half-maximal effect. Put shortly:
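Luminescence from luciferin formed by CYP1A2 from a proluciferin substrate, read 20 min after detection reagent. Compound was pre-incubated 10 min with enzyme-substrate, and reaction started with NADPH regeneration solution for 1 h at room temperature; furafylline control.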

For experiment [9], the target named is Cytochrome P450 3A4 (Homo sapiens) (UniProt P08684). Nature of the experiment: Cytochrome P450 Family 3 Subfamily A Member 4 (CYP3A4) small molecule antagonists: luciferase reporter qHTS assay (AID 1671201). For activity change, negative = inhibition: series mostly up to about 120 µM. Note: nearly all actives have a fitted effect of over 50% in size. Note: potency is the fitted concentration of half-maximal effect. Put shortly:
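Setup: enzyme-substrate mix, compound pin transfer, 10 min RT. Reaction: NADPH regeneration solution, 1 h RT. Readout: detection reagent stops turnover, luminescence measured after 20 min, expressed in relative luminescence units.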

The target of experiment [10] is Nuclear receptor subfamily 1 group I member 2 (Homo sapiens) (UniProt O75469). The experiment is described as follows: Human pregnane X receptor (PXR) small molecule agonists, qHTS assay (AID 1346982). Note: nearly all actives have a fitted effect of over 35% in size. Note: potency is the fitted concentration of half-maximal effect. Put shortly: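 Agonist mode: luminescence from ONE-Glo after 24 h compound exposure at 37C in HepG2 cells carrying hPXR-responsive CYP3A4 luciferase, plated in charcoal-stripped serum medium 5 h beforehand.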
Sequence of Nuclear receptor subfamily 1 group I member 2 (Homo sapiens) (O75469 whole entry, looked up): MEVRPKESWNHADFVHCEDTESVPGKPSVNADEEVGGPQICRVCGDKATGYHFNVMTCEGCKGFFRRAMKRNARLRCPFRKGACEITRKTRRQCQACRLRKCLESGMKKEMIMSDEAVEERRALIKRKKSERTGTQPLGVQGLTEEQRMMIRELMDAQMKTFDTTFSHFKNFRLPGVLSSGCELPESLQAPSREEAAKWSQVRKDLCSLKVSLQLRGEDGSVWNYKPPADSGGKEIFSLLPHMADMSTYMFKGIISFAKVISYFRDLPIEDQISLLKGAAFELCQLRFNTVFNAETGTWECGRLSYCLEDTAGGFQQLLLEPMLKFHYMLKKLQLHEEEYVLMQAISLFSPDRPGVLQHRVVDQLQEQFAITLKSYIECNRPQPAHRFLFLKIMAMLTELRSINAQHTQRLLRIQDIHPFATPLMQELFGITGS

The target of experiment [11] is Cytochrome P450 2D6 (Homo sapiens) (UniProt P10635). The experiment is described as follows: Cytochrome P450 Family 2 Subfamily D Member 6 (CYP2D6) small molecule antagonists: luciferase reporter qHTS assay (AID 1671196). For activity change, negative = inhibition: series mostly up to about 120 µM. Note: nearly all actives have a fitted effect of over 50% in size. Note: potency is the fitted concentration of half-maximal effect. Put shortly:
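CYP2D6 activity was followed as luminescence from its luciferin product after a 1 h NADPH-driven reaction at room temperature. Enzyme-substrate mix and compound were pre-incubated for 10 min, and the signal was read 20 min after adding detection reagent.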

In experiment [12] the target is Voltage-gated inwardly rectifying potassium channel KCNH2 (Homo sapiens) (UniProt Q12809). Nature of the experiment: Human Ether-a-go-go-Related Gene (hERG) channel small molecule antagonists: fluorescence cell-based qHTS assay (AID 1671200). The method, boiled down: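 Measured: Tl+ flux via fluorescence (480/540 nm) in hERG-expressing U2OS cells after 1 h dye loading at room temperature.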
Sequence of Voltage-gated inwardly rectifying potassium channel KCNH2 (Homo sapiens) (Q12809 whole entry, looked up): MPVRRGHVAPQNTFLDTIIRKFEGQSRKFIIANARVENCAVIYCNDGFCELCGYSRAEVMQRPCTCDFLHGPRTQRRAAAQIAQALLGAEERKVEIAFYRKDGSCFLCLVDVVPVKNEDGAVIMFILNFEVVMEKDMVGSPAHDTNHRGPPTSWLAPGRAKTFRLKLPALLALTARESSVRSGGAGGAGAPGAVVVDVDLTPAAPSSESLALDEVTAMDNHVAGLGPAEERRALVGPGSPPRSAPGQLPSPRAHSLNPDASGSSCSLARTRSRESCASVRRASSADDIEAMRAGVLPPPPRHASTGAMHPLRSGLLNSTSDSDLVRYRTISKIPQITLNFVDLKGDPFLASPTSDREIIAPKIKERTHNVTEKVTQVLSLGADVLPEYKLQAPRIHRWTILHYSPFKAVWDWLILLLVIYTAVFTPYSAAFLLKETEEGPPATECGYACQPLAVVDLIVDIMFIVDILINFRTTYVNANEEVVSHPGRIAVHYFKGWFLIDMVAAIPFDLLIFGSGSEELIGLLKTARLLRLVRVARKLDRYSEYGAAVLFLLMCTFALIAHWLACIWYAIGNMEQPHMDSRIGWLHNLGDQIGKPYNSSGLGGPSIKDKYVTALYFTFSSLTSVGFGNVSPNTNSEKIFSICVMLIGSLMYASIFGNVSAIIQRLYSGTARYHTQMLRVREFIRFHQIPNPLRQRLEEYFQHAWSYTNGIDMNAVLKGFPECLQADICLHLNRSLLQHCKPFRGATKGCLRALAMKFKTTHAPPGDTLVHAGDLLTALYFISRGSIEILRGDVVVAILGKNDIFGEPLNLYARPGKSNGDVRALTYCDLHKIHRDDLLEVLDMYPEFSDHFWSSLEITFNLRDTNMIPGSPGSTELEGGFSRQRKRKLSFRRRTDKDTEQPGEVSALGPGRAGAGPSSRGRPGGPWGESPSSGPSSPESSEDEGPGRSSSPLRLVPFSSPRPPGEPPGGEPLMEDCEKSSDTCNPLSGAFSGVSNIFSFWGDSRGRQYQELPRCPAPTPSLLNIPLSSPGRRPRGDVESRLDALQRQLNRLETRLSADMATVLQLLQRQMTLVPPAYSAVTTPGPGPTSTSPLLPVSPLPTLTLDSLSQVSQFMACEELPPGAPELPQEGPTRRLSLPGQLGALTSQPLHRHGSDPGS
On the technique in general: Block of hERG is tested as a sign of cardiac risk.

Experiment [13] addresses Nuclear receptor subfamily 1 group I member 2 (Rattus norvegicus) (UniProt Q9R1A7). The experiment is described as follows: Rat pregnane X receptor (rPXR) activation by small molecules, qHTS assay (AID 1346983). Note: nearly all actives have a fitted effect of over 20% in size. As to conditions: rPXR luciferase reporter cells, One-Glo luminescence, 24 h; max activation: hits give high values. Put shortly: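 Luminescent readout (One-Glo luciferase, 30 min room temperature) followed 24 hr compound treatment at 37 C of rPXR cells plated 2,000 per well and preincubated 5hr; qHTS format with compounds delivered in DMSO.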

The target in experiment [14] is Nuclear receptor subfamily 1 group I member 2 (Homo sapiens) (UniProt O75469). Nature of the experiment: CYP3A4 induction through human pregnane X receptor (PXR) by small molecules, qHTS assay (AID 1346984). Note: nearly all actives have a fitted effect of over 40% in size. The method, boiled down:
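Read-out is luminescence after One-Glo addition, following a 3 hr, 37C incubation with Luciferin-IPA CYP3A4 substrate (3uM final). Before that, compounds were on DPX-2 cells (HepG2 co-transfected with PXR element plus CYP3A4-promoter luciferase) for 24 hr at 37C.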

The target is the same in experiment [15]. The experiment is described as follows: Human pregnane X receptor (PXR) activation by small molecules, qHTS assay (AID 1346985). Note: nearly all actives have a fitted effect of over 40% in size. The method, boiled down: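 DPX-2 cells (HepG2 co-transfected with a PXR response element and a CYP3A4-promoter luciferase construct) were seeded at 2,000 per well, rested 5 hr at 37C, then exposed to DMSO-dissolved compounds for 24 hr. Activation was read as luciferase luminescence.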
% is set by controls: 0 for no effect and ±100 for the full control effect.

Sequence of Cytochrome P450 2D6 (Homo sapiens) (P10635 whole entry, looked up): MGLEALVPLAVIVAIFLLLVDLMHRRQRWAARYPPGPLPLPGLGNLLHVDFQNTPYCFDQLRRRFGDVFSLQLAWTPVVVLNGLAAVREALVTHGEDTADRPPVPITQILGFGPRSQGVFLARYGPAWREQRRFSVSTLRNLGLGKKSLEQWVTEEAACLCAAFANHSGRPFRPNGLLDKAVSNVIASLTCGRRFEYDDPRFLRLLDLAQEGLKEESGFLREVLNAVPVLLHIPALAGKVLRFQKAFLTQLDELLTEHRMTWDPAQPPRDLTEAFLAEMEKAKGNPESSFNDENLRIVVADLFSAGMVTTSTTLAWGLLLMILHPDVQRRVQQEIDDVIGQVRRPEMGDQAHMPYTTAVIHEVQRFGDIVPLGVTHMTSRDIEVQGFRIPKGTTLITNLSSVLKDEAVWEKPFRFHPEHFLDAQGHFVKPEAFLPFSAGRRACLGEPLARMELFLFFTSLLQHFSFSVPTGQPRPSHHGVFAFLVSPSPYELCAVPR
Sequence of Cytochrome P450 2C9 (Homo sapiens) (P11712 whole entry, looked up): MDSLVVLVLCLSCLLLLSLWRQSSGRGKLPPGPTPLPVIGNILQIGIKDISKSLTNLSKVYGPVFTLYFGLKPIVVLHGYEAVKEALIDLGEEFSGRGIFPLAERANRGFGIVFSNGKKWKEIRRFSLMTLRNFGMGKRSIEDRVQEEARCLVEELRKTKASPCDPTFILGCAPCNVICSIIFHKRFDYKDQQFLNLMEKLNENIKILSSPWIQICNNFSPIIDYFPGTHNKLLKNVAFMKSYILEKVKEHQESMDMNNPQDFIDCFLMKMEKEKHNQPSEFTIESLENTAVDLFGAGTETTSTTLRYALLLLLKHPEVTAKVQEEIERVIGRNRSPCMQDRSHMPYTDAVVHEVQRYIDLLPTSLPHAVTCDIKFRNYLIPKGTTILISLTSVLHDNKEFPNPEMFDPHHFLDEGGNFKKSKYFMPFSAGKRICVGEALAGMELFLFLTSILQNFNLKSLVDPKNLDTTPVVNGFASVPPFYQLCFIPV
Sequence of Cytochrome P450 1A2 (Homo sapiens) (P05177 whole entry, looked up): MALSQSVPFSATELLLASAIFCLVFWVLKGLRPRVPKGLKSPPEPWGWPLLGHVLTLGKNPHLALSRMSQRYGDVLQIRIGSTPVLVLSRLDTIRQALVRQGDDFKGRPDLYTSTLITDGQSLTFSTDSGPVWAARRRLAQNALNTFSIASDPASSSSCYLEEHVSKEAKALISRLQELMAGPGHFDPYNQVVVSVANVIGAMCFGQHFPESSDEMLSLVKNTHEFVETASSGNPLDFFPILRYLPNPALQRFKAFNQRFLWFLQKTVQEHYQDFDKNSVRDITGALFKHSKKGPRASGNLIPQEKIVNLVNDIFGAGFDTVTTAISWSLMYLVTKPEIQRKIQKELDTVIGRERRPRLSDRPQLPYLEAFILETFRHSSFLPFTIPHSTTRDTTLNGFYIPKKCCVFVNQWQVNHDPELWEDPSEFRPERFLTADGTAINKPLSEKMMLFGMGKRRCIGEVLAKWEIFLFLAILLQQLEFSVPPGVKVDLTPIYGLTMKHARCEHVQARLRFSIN
Sequence of Cytochrome P450 3A4 (Homo sapiens) (P08684 whole entry, looked up): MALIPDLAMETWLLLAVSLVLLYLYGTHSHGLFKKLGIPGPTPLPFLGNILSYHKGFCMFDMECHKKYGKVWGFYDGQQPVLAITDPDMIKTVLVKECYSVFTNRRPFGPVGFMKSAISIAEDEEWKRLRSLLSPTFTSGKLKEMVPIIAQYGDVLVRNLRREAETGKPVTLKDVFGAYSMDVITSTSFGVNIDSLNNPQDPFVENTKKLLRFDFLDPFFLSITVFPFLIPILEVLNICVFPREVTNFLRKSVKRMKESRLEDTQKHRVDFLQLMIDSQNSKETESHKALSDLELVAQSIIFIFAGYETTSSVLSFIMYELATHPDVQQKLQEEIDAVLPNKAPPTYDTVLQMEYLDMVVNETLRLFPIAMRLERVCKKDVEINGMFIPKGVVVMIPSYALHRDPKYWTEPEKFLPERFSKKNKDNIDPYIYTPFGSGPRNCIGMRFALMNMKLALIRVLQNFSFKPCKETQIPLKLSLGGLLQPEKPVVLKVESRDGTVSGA
Sequence of Nuclear receptor subfamily 1 group I member 2 (Rattus norvegicus) (Q9R1A7 whole entry, looked up): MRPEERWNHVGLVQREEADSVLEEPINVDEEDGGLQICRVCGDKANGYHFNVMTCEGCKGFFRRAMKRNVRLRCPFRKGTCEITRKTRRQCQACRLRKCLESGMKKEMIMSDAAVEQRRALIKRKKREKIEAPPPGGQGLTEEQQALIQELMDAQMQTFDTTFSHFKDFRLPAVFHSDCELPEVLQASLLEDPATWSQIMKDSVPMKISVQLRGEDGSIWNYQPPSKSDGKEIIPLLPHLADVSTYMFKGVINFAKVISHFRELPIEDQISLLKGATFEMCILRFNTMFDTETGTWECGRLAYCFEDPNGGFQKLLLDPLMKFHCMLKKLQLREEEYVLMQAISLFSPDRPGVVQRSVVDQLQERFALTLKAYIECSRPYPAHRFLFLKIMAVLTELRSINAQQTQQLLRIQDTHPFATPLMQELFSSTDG

Turning to `CCOC(=O)C(C)Oc1ccc(Oc2nc3ccc(Cl)cc3o2)cc1` (configuration not stated), the Potency entry in [1], in [2], in [3], in experiment [5] and in [9] was “inactive” throughout. For the same molecule, in experiment [4], the call was inactive. Also, the values for the Potency in experiment [6], in experiment [7] and in [8] were 31.7 µM (active), 39.9 µM (active) and 31.7 µM (active), respectively.

Take `CCC(C(=O)OCCN(CC)CC)c1ccccc1` (configuration not stated): the Potency entry in experiment [1], in experiment [2], in experiment [3], in experiment [5], in experiment [10] and in experiment [6] was “inactive” in each case. Moreover, the Potency result in experiment [7], in [12] and in experiment [9] was “inactive” throughout. The Potency in [11] was 3.09 µM (active); in experiment [8] it was 11.5 µM (active).

Regarding `C=CCCCCCCCCCCCCCCCC`, the results for the activity change, negative = cytotoxicity in [1], in [3] and in experiment [5] were 0.0327% [at 8.39 µM], 7.02% [at 8.39 µM] and -1.16% [at 8.39 µM], respectively. The caspase activation in experiment [2] was -6.49% [at 8.39 µM]. Also, the activation in [10] is -1.52% [at 8.39 µM]. Further, the activity change, negative = inhibition in experiment [11] was 0.602% [at 10.5 µM]; in experiment [6], 5.26% [at 10.5 µM]; in [7], 3.76% [at 10.5 µM]; in [8], -11.2% [at 10.5 µM]; in experiment [12] it was -0.108% [at 6.97 µM]; in experiment [9] it was 6.02% [at 10.5 µM].

Consider `CCCCCCCCCOC(C)=O`, for which the Potency result in experiment [1], in [2], in [3], in [5], in [10] and in experiment [6] was “inactive” each time. For the same molecule, the Potency result in experiment [7], in [12] and in experiment [9] was “inactive” each time. The molecule was called inactive in [4].

Consider `CN(C)C(=O)Nc1ccc(Oc2ccc(Cl)cc2)cc1`, for which the Potency result in [1] and in experiment [2] was “inactive” throughout. The Potency in experiment [3] was 54.5 µM (active); in experiment [10] it was 10.9 µM (active); in experiment [6], 17.8 µM (active); in experiment [7], 35.6 µM (active); in experiment [8], 12.6 µM (active). Also, the molecule was classed as inactive in experiment [4].

For `Cc1nc2ccccc2s1`, the Potency entry in experiment [1], in experiment [2], in experiment [3], in [5], in [10] and in [7] was “inactive” each time. In addition, the Potency entry in experiment [9] was “inactive”. The molecule was called inactive in [4]. Moreover, in experiment [6], the Potency is 80.2 µM (active).

As for `CCCCCCCC/C=C\CCCCCCCC(=O)OC(CO)CO`, the Potency entry in experiment [1], in [2], in experiment [3], in experiment [10] and in experiment [12] was “inactive” each time. In addition, the call in experiment [4] was inactive. Besides, the Potency in [6] is 71 µM (active); in experiment [7], 20 µM (active); in experiment [8], 71 µM (active); in experiment [9], 17.8 µM (active).

Regarding `COc1ccc(C(=O)c2cccc(O)c2)c(OC)c1`, the Potency result in [1], in [2], in experiment [3], in experiment [11], in experiment [7] and in experiment [12] was “inactive” throughout. In [4], the result was inactive. Besides, the results for the Potency in experiment [10], in experiment [6] and in experiment [9] were 61 µM (active), 3.55 µM (active) and 31.7 µM (active), respectively.

In the case of `Cc1nccn1-c1ccc(Sc2cccc(C3(C(N)=O)CCOCC3)c2)cc1`, the Potency in experiment [1] is 8.63 µM (active); in experiment [3], 7.7 µM (active); in experiment [10], 13.7 µM (active); in experiment [11] it was 35.6 µM (active); in experiment [6], 20 µM (active); in [7], 5.64 µM (active). For the same molecule, the Potency in experiment [9] was 7.96 µM (active). The Potency entry in experiment [2] is “inactive”. The molecule was called inactive in experiment [4].

As to `O=C(O)c1ccc(CO)o1`, the Potency entry in experiment [1], in experiment [2], in [3], in [5], in experiment [10] and in [6] was “inactive” in each case. For the same molecule, the Potency result in experiment [7], in experiment [12] and in [9] was “inactive” in each case. Besides, the Potency is 18.2 µM (active) in [11] and 64.4 µM (active) in experiment [8].

Regarding `CCn1nc(C)c2c1C(=O)NCC(c1ccc(O)cc1)=N2`, the Potency result in [1], in [2], in experiment [3], in experiment [5], in [11] and in [6] was “inactive” throughout. For the same molecule, the Potency result in [12] is “inactive”. Further, in experiment [4], the result was inactive. Also, the values for the Potency in experiment [7], in experiment [8] and in experiment [9] were 44.8 µM (active), 63.3 µM (active) and 31.7 µM (active), respectively.

In the case of `CC(=O)CC(c1ccc([N+](=O)[O-])cc1)c1c(O)c2ccccc2oc1=O` (configuration not stated), the Potency entry in experiment [1], in [2], in [5], in experiment [10], in experiment [14] and in experiment [15] was “inactive” throughout. The Potency entry in [8], in experiment [12] and in [9] was “inactive” in each case. In experiment [13], the max activation is -1.52%. Also, the Potency is 38.9 µM (active) in [11], 8.71 µM (active) in experiment [6] and 2.45 µM (active) in [7].

Source of the values: PubChem BioAssay (Tox21).
